Screening data: PubChem, several laboratories
Most compounds without a hit are left out; they make up all but 4.2% or so of the library.
GDH-TPI counter = GDH-TPI coupled enzyme inhibition counter-screen. GDH-TPI coupled enzyme counterscreen, NADH absorbance. inhibition, % at 4.8 µM. 360,000 compounds, 1.2% hits. AID 588335; in the data active = inhibition above about 30%;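 also: 0% = DMSO wells and 100% = wells lacking the enzyme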
RecA intein inh = Mtb RecA intein splicing inhibition. P9WHJ3. cell-free RecA intein splicing, fluorescence. inhibition, % (no concentration beside the values). 290,000 compounds, 0.75% hits; in the data active = inhibition above about 30%;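 also: 0% = vehicle wells and 100% = reference inhibitor control wells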
Target sequence (P9WHJ3 whole entry, looked up): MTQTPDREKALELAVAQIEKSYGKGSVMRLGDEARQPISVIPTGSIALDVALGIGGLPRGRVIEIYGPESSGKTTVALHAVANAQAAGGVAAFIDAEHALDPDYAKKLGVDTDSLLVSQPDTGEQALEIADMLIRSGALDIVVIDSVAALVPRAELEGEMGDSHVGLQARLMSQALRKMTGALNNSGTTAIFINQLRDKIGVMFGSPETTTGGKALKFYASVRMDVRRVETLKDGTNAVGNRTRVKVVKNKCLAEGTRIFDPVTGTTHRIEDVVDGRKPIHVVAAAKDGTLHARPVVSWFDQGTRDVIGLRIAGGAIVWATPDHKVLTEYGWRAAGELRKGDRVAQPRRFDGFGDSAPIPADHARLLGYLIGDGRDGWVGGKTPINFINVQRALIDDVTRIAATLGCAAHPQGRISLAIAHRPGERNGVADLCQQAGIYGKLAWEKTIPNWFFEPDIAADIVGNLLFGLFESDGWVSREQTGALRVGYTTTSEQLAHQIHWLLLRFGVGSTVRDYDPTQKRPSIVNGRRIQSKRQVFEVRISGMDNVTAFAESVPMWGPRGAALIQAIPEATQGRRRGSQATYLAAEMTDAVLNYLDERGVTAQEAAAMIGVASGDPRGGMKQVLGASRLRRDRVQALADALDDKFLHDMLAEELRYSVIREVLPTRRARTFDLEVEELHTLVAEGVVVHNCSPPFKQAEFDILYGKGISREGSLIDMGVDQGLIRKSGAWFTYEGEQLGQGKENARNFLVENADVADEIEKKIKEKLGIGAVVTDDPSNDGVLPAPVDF
FBA Mtb inh = inhibits M. tuberculosis FBA enzyme; P9WQA3; purified M. tuberculosis FBA, fluorescence read-out; inhibition, % at 1 µM; 360,000 compounds, 2.3% hits; AID 588726; in the data active = inhibition above about 27%;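 also: 0% = vehicle and 100% = reference inhibitor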
BJeLR viability = BJeLR cell viability loss; BJeLR (HRASV12) viability, CellTiter-Glo ATP luminescence, 48 h; inhibition, % (no concentration beside the values); 300,000 compounds, 0.17% hits; AID 1554; in the data active = inhibition above about 50%
PrPC TRFRET = cell surface PrPC inhibition, primary TR-FRET screen; 370,000 compounds, 0.43% hits; P04156; AID 720596; TR-FRET read-out; inhibition, % at 13.8 µM; in the data active = inhibition above about 24%; also: 0% = median of the test wells and 100% = reference compound wells
Active calls of the source: *; · = no result given; + = active, no number.

SMILES	GDH-TPI counter	RecA intein inh	FBA Mtb inh	BJeLR viability	PrPC TRFRET
O=C(N/N=C/c1c(O)n(-c2ccccc2Cl)c(=O)c2ccccc12)C1COc2ccccc2O1 (centres undefined)	15	6	34*	-1	·
OC(c1ccc(Cl)c(Cl)c1)c1ncc(-c2ccc(Cl)cc2)[nH]1 (centres undefined)	0	·	-4	·	3
CC(C)c1ccc(/C=C2\SC(N3CCOCC3)=NC2=O)cc1	32*	-1	0	-1	-2
COC(=O)C1=C(C)N(C)C(=NCc2ccc(OC)cc2)NC1c1ccc(C(F)(F)F)cc1 (centres undefined)	·	·	·	·	-12
CC(C)n1c(CN(C)c2ccccc2)nc2ccccc21	0	-1	1	7	7
CC(CCN1CCC(C(O)(c2ccccc2)c2ccccc2)CC1)Oc1cc(F)cc(F)c1 (centres undefined)	·	·	·	·	-12
Cc1ccc2nc(-c3ccc(N)cc3)sc2c1	25	1	+	4	10
CCn1cc(/C=C(\NC(=O)c2cc(OC)c(OC)c(OC)c2)C(=O)N2CCOCC2)c2ccccc21	31*	·	0	·	0
Cc1ccc(/C=C(\C#N)C(=O)NC(C)C)o1	65*	-2	1	-17	-6
C[C@H](O)[C@@H]1CN2CCc3c([nH]c4c(-c5ccccc5)cccc34)[C@@H]2C[C@@H]1N(C)C(=S)NCCc1ccccc1	·	·	·	·	-15
CN1C(=O)[C@@]2(O[C@H]3[C@H]4C=C[C@@H]([C@H]5C(=O)N(Cc6ccccc6)C(=O)[C@@H]45)N3C3=C2C(=O)CC3)c2ccccc21	·	·	·	·	4
CCOC(=O)CC1(O)CSc2nc(N)cc(=O)n21 (centres undefined)	·	·	·	·	8
COc1ccc(C(=O)CSc2nnc(-c3cccc(Cl)c3)n2Cc2ccco2)cc1	·	·	·	·	-7
CCN(CC)CCOc1ccc(C=NNc2nc3c([nH]2)c(=O)n(C)c(=O)n3C)cc1	44*	·	0	·	-7
Cc1ccc2c(c1)Oc1ccc(NC(=O)CCl)cc1C(=O)N2	6	60*	0	46	-3
CNc1cncc(-c2cccnc2)n1	21	·	+	·	1
CC(CC(=O)Nc1ccc2c(c1)c(=O)n(C)n2Cc1ccc(F)cc1)C(F)(F)F (centres undefined)	-4	·	148*	·	7
COc1ccc(-c2nc(C#N)c(NCc3ccccc3Cl)o2)cc1	1	2	10	-6	-3
COc1cc(OC)cc(-c2c(C#Cc3ccsc3)c3cc(-c4ccc(OC)nc4)ccc3n2C)c1	44*	·	18	·	3
Cc1c(N=Cc2nc3ccccc3n2C)c(=O)n(-c2ccccc2)n1C	43*	-6	0	7	9
CCOC(=O)[C@]12CCCC=C1N(CCCOC)C(=O)[C@@H]2CC(=O)NCc1cccc(C(F)(F)F)c1	·	·	·	·	-3
CCc1cc2c(CN3CCN(CC)CC3)cc(=O)oc2cc1O	16	-381	+	8	-1
CN(C)c1ccc(C=NNC(=O)c2cccnc2)cc1	52*	·	1	·	-1
COc1ccc(Cn2cnc3c4cc(F)ccc4n(C)c3c2=O)cc1	1	-1	5	-2	-7
CCCn1c(O)c(N=NC(=O)c2ccco2)c2ccccc21	33*	3	6	-7	-23
SMILES	GDH-TPI counter	RecA intein inh	FBA Mtb inh	BJeLR viability	PrPC TRFRET
COc1ccc(NC(=O)COC(=O)c2ccc(S(=O)(=O)N3CC(C)CC(C)C3)cc2)cc1OC (centres undefined)	6	·	-1	·	-3
COc1ccc(C(=O)N2CCC(Oc3cccnc3)CC2)c(OC)c1	·	·	·	·	-3
Cc1nn(C(=O)c2cccnc2)c(C)c1Sc1ccc(Br)cc1	2	44*	0	-5	·
Cc1ccc(Nc2nc(N)nc(N)c2N=O)cc1C	·	·	0	·	·
COc1cc(C2Nc3ccccc3NC3=C2C(=O)CC(c2ccc(OC)c(OC)c2)C3)ccc1O (centres undefined)	44*	1	0	-3	-4
COC(=O)C1=C(C)N(Cc2ccccc2C(F)(F)F)C(=NCc2ccc(C(F)(F)F)cc2)NC1c1cccc(F)c1 (centres undefined)	·	·	·	·	-1
COc1cc(/C=C(/C#N)C(=O)NC(C)c2ccccc2)cc(OC)c1O (centres undefined)	5	9	-28	-7	1
Clc1ccccc1/C=C/C=N/Nc1nc(N2CCOCC2)nc(N2CCOCC2)n1	40*	-3	-4	-6	-15
COC(=O)[C@H](C(C)C)N(CCCc1cn(Cc2ccc(C)cc2)nn1)S(=O)(=O)c1ccc(F)cc1Br	·	·	·	·	4
Cc1cc(C)nc(SCc2cn3c(C)cccc3n2)n1	1	-5	2	-7	-2
Cn1c(/C(C#N)=C/Nc2ccccn2)nc2ccccc21	31*	-188	4	6	2
Cc1cc(C#Cc2c(-c3ccccc3)n(C)c3ccccc23)ccc1F	16	4	27*	-12	-4
COc1cc(/C=C/C(=O)Nc2nc3ccc(S(=O)(=O)N(C)C)cc3s2)cc(OC)c1OC	48*	-11	25	1	0
COc1c2ccoc2nc2c(OC)c(OCC(O)C(C)(C)O)ccc12 (centres undefined)	13	·	146*	·	-8
O=C(O)CC/C(=C\c1ccc(Cl)c([N+](=O)[O-])c1)c1nc2ccccc2s1	16	2	-2	12	-13
O=C(N/N=C/c1ccc(-c2ccccc2)o1)c1ccccc1O	29	-1	-1	6	-4
O=C(COc1ccc2c3c(c(=O)oc2c1)CCC3)NCCCN1CCOCC1	12	-3	15	-8	1
O[C@H](COc1cccc(C(F)(F)F)c1)CN1CCC(C(O)(c2ccccc2)c2ccccc2)CC1	·	·	·	·	-2
Cc1nc(C(=O)NCCO)cc2c1[nH]c1ccccc12	4	-1	16	1	6
COC(=O)[C@]12C[C@H](CC(=O)N3CCCC3)C(=O)N(Cc3cccc4ccccc34)C1=C[C@H](C1CCCC1)O[C@@H]2C	·	·	·	·	15
COc1ccc(-n2c(SCC(=O)Nc3ccccc3-c3ccccc3)nnc2-c2ccco2)cc1	·	·	·	·	-3
COc1ccc(/C=C\C(=O)NCC(=O)N/N=C/c2ccc(O)cc2O)cc1	68*	-1	5	0	-3
CC(=O)Nc1oc(-c2cccc3ccccc23)nc1C#N	5	·	164*	·	-2
COc1ccc(C(=O)N/C(=C\c2cn(C)c3ccccc23)C(=O)N2CCOCC2)cc1	32*	-2	2	1	6
COc1ccc(CCNC(=O)c2c(N)n(CCN3CCOCC3)c3nc4ccccc4nc23)cc1	-1	-3	21	-5	0
SMILES	GDH-TPI counter	RecA intein inh	FBA Mtb inh	BJeLR viability	PrPC TRFRET
c1ccc(-c2nnsc2-c2ncc[nH]2)cc1	6	-1	1	5	-4
COc1ccc(/C=N/Nc2cc(C)nc3ccccc23)cc1	21	-7	4	20	-21
O=C(N/N=C/c1cc(Br)cs1)c1ccccc1[N+](=O)[O-]	9	0	-1	2	-20
O=c1[nH]c(-c2ccccn2)cc2ccccc12	20	5	121*	6	-7
Cc1ccsc1/C=N/NC(=O)c1nnn(-c2nonc2N)c1C	31*	·	1	0	-6
Cc1oc2c(CN3CCCCC3)c(O)ccc2c(=O)c1-c1ccc(Br)cc1	33*	-2	130*	1	5
CCOC(=O)CNC(=O)/C=C/c1ccc2c(c1)OCO2	16	-1	18	-9	-4
